According to PubChem BioAssay AID878 (University of Pittsburgh Molecular Library Screening Center, 2007):
In all, about 200,000 compounds went through this assay and about 65 (0.03%) were called active.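 How the source made its calls: active means activation of at least 50% relative to the plate's high and low controls in the primary single-dose screen; inactive means activation below 50%.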 The list comes from a sample in which actives are over-represented; it also holds similar structures and randomly drawn compounds.

Assay: compounds producing H2O2 with reducing agent – biochemical, NIH compound library profiling, artefact control for MLSCN library redox annotation, primary screen (AID 878);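 further: compound incubated with DTT at 0.8 mM final as the reducing agent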
Settings: DTT-dependent redox cycling H2O2, phenol red/HRP absorbance; at 10 µM; hits give high values; 100% = 100 µM peroxide control, 0% = buffer

activation, inactive:
CC(=O)C1(C)N(O)C(C)(C)C(c2cccs2)=[N+]1[O-] (centres undefined) 0.23%
Cc1cc(NC(=O)CSCc2ccccc2C)no1 -0.39%
COc1ccc([N+](=O)[O-])cc1NC(=O)c1ccc(N(Cc2ccccc2C)S(C)(=O)=O)cc1 2.05%
C=CCn1nc(-c2ccccc2)c2c(C)onc2c1=O -0.48%
CCC(=O)N(Cc1cc2ccccc2[nH]c1=O)c1ccc(OC)cc1 -0.34%
CC(C)Cn1c(N)c(C(=O)COC(=O)CN2C(=O)C3CC=CCC3C2=O)c(=O)n(C)c1=O (centres undefined) -0.26%
CCC1CCCCN1C(=O)CSc1nc(C)cc(C)n1 (centres undefined) -1.65%
O=C(C1CC1)N1N=C2CCCCC2C1(O)C(F)(F)F (centres undefined) -0.33%
C=CCNC(=S)NNC(=O)COc1c(Cl)cc(Cl)cc1Cl 0.34%
O=C(Oc1cccc(N2C(=O)C3C4c5ccccc5C(c5ccccc54)C3C2=O)c1)c1ccco1 (centres undefined) 0.92%
CCCCC(O)(CCCC)C(=O)NN(C(=O)CCl)c1ccccc1 0.06%
COn1c(-c2ccc(Cl)cc2Cl)nc2ncccc21 0.53%
COc1cc(NC(=S)NCc2ccco2)c(OC)cc1Cl -0.01%
COc1ccc(Cl)cc1-n1c(C)cc(C(=O)OCC(=O)N2CC(=O)Nc3ccccc32)c1C 0.04%
COc1ccc(NC(=O)c2cc3nc(-c4ccccc4)cc(C)n3n2)cc1OC -0.08%
Cc1ccccc1NC(=O)c1ccc(COc2ccc3c(C)cc(=O)oc3c2)cc1 0.57%
O=C(Nc1ccccc1)c1cc2ccccc2[nH]1 -0.39%
CCCCN=C1C([N+](=O)[O-])=CC=C2C1=NC1(CCCCC1)N2O 0.33%
Oc1cccc2ccc(/C=C/c3ccc(Br)s3)nc12 -0.18%
O=C(C1=C[C@H](C2CC2)C[C@H](OCc2ccc(CO)cc2)O1)N1CCN(Cc2ccccc2)CC1 0.58%
Cc1noc(C)c1COc1ccc2ccc(=O)oc2c1 -0.19%
COCCCn1c(SCC(=O)Nc2ccccc2)nnc1-c1ccncc1 0.72%
COc1ccc2nc(Nc3nc(-c4ccncc4)cs3)sc2c1 -0.22%
O=S(=O)(c1ccc(F)cc1)N1CCN(C(=S)NCc2ccco2)CC1 -0.47%
CCN1C(=O)/C(=c2\s/c(=C3\Sc4ccccc4N3C)c(=O)n2C)N(C)C1=S -0.11%
Oc1ccc(/C=N/Nc2ccc(C(F)(F)F)cn2)cc1O -2.05%
O=C1c2cccc3c([N+](=O)[O-])ccc(c23)C(=O)N1CC1CCCO1 (centres undefined) -0.67%
CN(C)c1ccc(-n2cccc2/C=N/n2cnnc2)cc1 -0.65%
COCCNC(=O)c1ccc(N2CCC3(CC2)OCCO3)c([N+](=O)[O-])c1 0.43%
COC(=O)c1c(C)[nH]c(C(=O)/C=C/c2ccc(Cl)cc2)c1C 0.44%
O=C(/C=C/c1cccc([N+](=O)[O-])c1)NCCSCc1ccco1 -0.1%
CCC(=O)/C(=C(/O)c1ccccc1)c1nc2ccccc2[nH]1 -0.31%
O=C(Cc1ccccc1)NNC(=O)C1CCN(c2ncccn2)CC1 -0.49%
Cc1ccc(C)c(NC(=S)NNC(=S)Nc2ccc(C(C)C)cc2)c1 -1.35%
FC(F)(F)c1cccc(Cc2noc(CN3CCC(N4CCCCC4)CC3)n2)c1 0.44%
O=c1c2ccccc2c(-c2ccccc2)nn1-c1ccccn1 -0.18%
Cc1ccc(S(=O)(=O)/N=C(/Nc2ccc3[nH]c(=O)[nH]c3c2)c2ccccc2)cc1 -0.98%
CCCCN1C(=O)/C(=C/C=C2/C=Cc3ccccc3N2CC)SC1=S 1.26%
CCOC(=O)C1(O)CC(C)=NN1C(=O)c1cccc(Br)c1 (centres undefined) -0.77%
C/[N+]([O-])=C\c1ccc([N+](=O)[O-])o1 0.48%
CCOC(=O)Cc1ncccc1C(=O)Nc1ccc(OC)cc1 -0.93%
CCn1ccnc1CN1CCCC(C(=O)c2ccc3c4c(cccc24)CC3)C1 (centres undefined) -1.32%
O=C(COC(=O)c1ccc(F)cc1)Nc1nc2ccc([N+](=O)[O-])cc2s1 -0.91%
COc1ccc(OC)c(NC(=O)CN(Cc2ccc(Cl)cc2)S(C)(=O)=O)c1 -0.61%
Cc1nc(NC(=O)C2CCCCC2)sc1C 1.88%
CC(C)NC(=O)c1ccccc1S(=O)c1ccccc1C#N (centres undefined) 0.13%
CCCC1(C(=O)OCC)NC(c2ccc(N(C)C)cc2)C2C(=O)N(c3ccc4c(c3)OCCO4)C(=O)C21 (centres undefined) 0.78%
COc1ccc(/C=C/C(=O)c2ccc(NS(=O)(=O)c3ccc(C)cc3)cc2)cc1O 0.57%
CCc1ccc(CN(C)C(=O)CCc2nnc(-c3ccc(-c4ccccc4)cc3)o2)nc1 -1.14%
COC(=O)C1=C(C(=O)OC)C(c2cc([N+](=O)[O-])ccc2O)c2sc(=O)[nH]c2S1 (centres undefined) 0.35%
Cc1ccc(CC(=O)Nc2ccc(OC(F)F)c(Cl)c2)cc1C 0.61%
CC1Cc2ccccc2N1S(=O)(=O)c1c(N)n(C)c(=O)n(C)c1=O (centres undefined) -1.16%
CCOCCCNC(=O)C(NC(=O)c1ccc(=O)[nH]c1)c1ccc(Cl)cc1 (centres undefined) -3.26%
CCCOc1ccc(NC(=O)CC2C(=O)N(C)C(=S)N2Cc2ccc3c(c2)OCO3)cc1 (centres undefined) -0.41%
Cc1ccc(-n2c(SCC(=O)N/N=C/C=C/c3ccccc3[N+](=O)[O-])nc3ccccc3c2=O)cc1 0.36%
CCN(CC)C(=O)c1sc2nc(-c3ccccc3)ccc2c1N 0.13%
CCn1c(=O)c(=O)n(CC)c2cc(S(=O)(=O)N3CCc4ccccc43)ccc21 -1.27%
O=C(NC(=S)Nc1ccc(NC(=O)c2cccs2)cc1)c1ccc([N+](=O)[O-])cc1 0.63%
Cc1ccc(CNC(=O)COc2ccc3c(c2)CCC3)cc1 -0.27%
